Assay results: PubChem BioAssay (NCATS)
Results filed as inconclusive are left out. Activity calls are given as the source filed them. Unless noted, calls come from the whole dose curve; as a rule, active = well fitted curve in the direction sought with a large enough effect; inconclusive = small, poorly fitted or top-dose-only effect, or another doubt; inactive = no such curve, though single readings can be large; an effect the other way counts as inactive or inconclusive.

What was measured:
[1] = Cytometric Cell-Based qHTS for Inhibitors of the mTORC1 Signaling Pathway in MEF (Tsc2-/-, p53-/-) Cells (AID 2660);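 note: Tsc2 and p53 null MEFs carrying empty vector with compound for 24 h; percent of cells above a phospho-rpS6 to PI ratio cutoff in each well; series mostly up to about 38 µM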
How it was run: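 Readout: Alexa-488 phospho-rpS6 (Ser235/236) intensity divided by PI intensity, thresholded against 7.5 nM rapamycin wells and reported as % positive cells. PI cell count served as the viability measure. Compound exposure was 24 hrs at 37 degree Celsius.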

[2] = High Content Imaging Cell-Based qHTS for Inhibitors of the mTORC1 Signaling Pathway in MEF (Tsc2-/-, p53-/-) Cells (AID 2666);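 note: percent of cells scored positive for phospho-rpS6 Ser235/236 immunostaining by imaging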; note: potency is the fitted concentration of half-maximal effect
How it was run: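 Inhibition of rpS6 phosphorylation is measured by immunofluorescence imaging in empty-vector Tsc2-/-, p53-/- mouse embryonic fibroblasts after 24 hrs compound exposure at 37 degree Celsius. Results are reported as % positive cells per well.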

[3] = High Content Imaging Cell-Based qHTS for Inhibitors of the mTORC1 Signaling Pathway in MEF Cells (AID 2667);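 note: Tsc2-/- p53-/- MEFs stably re-expressing wild-type Tsc2 exposed 24 h; series mostly up to about 38 µM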
How it was run: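 Fixed-cell imaging of phospho-S6 (Ser235/236, Alexa-488) after 24 hrs of compound treatment at 37 degree Celsius. Signal was normalized to Hoechst, and thresholds from the highest and lowest wells split cells into % active versus % non-active.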

[4] = Cytometry Cell-Based qHTS for Inhibitors of the mTORC1 Signaling Pathway in MEF cells (AID 2668); note: potency is the fitted concentration of half-maximal effect
How it was run: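 Tsc2-/-, p53-/- MEFs re-expressing WT Tsc2; cpd 24 hrs, 37 degree Celsius; PFA fix, Alexa-488 p-rpS6 (Ser235/236) Ab 2 hrs RT, PI counterstain; Acumen 488nm scan; p-S6/PI ratio → % positive cells; PI count = viability.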

[5] = molecular target: Ubiquitin carboxyl-terminal hydrolase 2 (Homo sapiens) (UniProt O75604); assay: qHTS Validation Assay for Inhibitors of Ubiquitin-specific Protease USP2a Using CHOP2 as the Reporter (AID 463106)
Ubiquitin carboxyl-terminal hydrolase 2 (Homo sapiens), sequence (O75604 whole entry, looked up): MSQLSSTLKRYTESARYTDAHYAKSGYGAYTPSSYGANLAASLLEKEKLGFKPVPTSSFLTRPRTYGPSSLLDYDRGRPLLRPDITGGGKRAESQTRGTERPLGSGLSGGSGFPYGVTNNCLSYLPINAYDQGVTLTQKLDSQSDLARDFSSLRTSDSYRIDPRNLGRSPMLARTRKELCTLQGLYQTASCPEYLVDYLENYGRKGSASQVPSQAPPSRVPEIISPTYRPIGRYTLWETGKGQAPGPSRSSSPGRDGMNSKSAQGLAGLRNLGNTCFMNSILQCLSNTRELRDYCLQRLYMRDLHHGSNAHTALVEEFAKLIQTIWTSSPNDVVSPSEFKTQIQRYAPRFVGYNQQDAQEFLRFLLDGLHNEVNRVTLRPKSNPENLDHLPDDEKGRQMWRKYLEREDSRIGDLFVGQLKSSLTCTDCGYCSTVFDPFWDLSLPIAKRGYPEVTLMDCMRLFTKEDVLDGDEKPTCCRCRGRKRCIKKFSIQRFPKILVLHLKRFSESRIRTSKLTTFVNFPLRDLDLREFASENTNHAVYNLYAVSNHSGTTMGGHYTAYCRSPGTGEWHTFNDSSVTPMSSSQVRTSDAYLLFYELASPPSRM
How it was run: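 Inhibition is expressed relative to NEM as the full-inhibition control, with concentration-response curves classed by fit quality, magnitude and activity. Enzyme (USP2 core, 10nM) meets 25nM Ub-CHOP2 after compound preincubation; readings are taken at 60min.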

[6] = Counterscreen for APE1 Inhibitors: Fluorescent Dye Displacement Validation Assay (AID 1707)
How it was run: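 Signal: ThO fluorescence (ex 480 nm/em 540 nm) on binding 50 nM dsDNA; displacement by test compound reduces it. Conditions: 250 nM dye, 50 mM Tris-HCl pH7.5, 2 mM MgCl2, 50mM NaCl, 0.01% Tween-20.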

[7] = molecular target: Endonuclease 4 (Escherichia coli (strain K12)) (UniProt P0A6C1); assay: Counterscreen for APE1 Inhibitors: qHTS Validation Assay for Inhibitors of Endonuclease IV (AID 1708)
How it was run: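 Measured as reaction progress, the fluorescence gain between first and third kinetic reads after adding 50 nM TAMRA/BHQ-2 THF duplex to 2 nM enzyme preincubated 15 min with compound; 2 mM MgCl2, pH 7.5.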

[8] = molecular target: ATP-dependent DNA helicase Q1 (Homo sapiens) (UniProt P46063); assay: qHTS Validation Assay for Inhibitors of RecQ-Like Dna Helicase 1 (RECQ1) (AID 2353)
ATP-dependent DNA helicase Q1 (Homo sapiens), sequence (P46063 whole entry, looked up): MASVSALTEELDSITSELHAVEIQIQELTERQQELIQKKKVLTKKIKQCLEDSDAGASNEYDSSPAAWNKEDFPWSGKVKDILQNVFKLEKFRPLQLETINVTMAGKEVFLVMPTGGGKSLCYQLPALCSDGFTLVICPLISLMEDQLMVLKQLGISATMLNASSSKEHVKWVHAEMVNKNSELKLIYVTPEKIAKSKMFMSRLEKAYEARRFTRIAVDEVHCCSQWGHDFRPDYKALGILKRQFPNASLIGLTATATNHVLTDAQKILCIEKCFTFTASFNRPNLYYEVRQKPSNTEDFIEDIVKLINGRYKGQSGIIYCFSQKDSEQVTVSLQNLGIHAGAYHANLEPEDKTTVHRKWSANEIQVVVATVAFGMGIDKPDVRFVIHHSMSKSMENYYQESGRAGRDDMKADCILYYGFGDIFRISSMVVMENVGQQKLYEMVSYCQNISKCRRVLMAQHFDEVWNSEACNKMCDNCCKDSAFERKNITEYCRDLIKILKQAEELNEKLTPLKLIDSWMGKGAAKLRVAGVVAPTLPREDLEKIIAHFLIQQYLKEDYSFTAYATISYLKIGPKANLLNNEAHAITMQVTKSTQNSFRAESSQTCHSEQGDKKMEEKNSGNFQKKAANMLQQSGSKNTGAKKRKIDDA
How it was run: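 RECQ1T1 50 nM; forked duplex (20 bp + 30-nt ss tails) 200 nM, ATP 2 mM final; pH 8.0, 2 mM MgCl2, 2.5 ug/ml poly(dI-dC); 15 min compound preincubation; discontinuous kinetic read over 2 h at RT.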

[9] = molecular target: RecQ-like DNA helicase BLM (Homo sapiens) (UniProt P54132); assay: qHTS Validation Assay for Inhibitors of Bloom's syndrome helicase (BLM) (AID 2364)
RecQ-like DNA helicase BLM (Homo sapiens), sequence (P54132 whole entry, looked up): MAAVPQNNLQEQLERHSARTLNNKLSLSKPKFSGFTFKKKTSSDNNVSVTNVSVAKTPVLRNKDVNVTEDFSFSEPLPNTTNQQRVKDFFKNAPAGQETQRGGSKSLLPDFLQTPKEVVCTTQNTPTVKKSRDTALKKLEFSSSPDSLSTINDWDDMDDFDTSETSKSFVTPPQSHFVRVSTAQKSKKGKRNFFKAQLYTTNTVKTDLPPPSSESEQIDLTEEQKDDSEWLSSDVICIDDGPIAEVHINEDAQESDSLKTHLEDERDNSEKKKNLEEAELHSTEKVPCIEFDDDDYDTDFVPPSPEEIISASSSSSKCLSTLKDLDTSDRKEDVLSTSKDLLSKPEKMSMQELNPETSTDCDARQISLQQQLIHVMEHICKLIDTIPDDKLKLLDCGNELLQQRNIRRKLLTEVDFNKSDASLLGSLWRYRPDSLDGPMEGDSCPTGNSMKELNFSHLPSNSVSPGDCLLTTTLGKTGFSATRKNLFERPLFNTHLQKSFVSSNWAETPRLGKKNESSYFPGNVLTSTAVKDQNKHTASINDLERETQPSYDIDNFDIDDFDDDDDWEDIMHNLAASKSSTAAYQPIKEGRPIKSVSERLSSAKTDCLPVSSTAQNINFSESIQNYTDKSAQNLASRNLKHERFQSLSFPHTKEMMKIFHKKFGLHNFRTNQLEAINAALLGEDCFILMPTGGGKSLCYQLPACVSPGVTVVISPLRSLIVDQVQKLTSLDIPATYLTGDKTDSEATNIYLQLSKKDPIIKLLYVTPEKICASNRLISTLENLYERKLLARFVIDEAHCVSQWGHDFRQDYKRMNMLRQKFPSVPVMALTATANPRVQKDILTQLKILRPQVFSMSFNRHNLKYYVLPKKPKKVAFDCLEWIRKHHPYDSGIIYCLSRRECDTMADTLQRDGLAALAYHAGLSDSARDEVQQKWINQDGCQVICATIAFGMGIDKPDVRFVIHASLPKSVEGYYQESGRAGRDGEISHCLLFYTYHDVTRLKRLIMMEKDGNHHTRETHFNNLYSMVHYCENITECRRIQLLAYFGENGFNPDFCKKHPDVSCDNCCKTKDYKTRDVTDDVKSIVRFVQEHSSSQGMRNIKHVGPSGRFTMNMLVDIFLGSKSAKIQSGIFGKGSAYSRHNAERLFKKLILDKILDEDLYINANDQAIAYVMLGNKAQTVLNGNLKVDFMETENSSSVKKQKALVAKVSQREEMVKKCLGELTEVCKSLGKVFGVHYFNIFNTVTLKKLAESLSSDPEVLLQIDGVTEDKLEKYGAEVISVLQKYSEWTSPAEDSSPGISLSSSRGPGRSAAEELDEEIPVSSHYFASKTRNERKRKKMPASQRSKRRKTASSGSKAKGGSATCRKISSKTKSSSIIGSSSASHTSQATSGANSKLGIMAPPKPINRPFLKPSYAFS
How it was run: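 BLM 50 nM in 25 mM Tris-HCl pH 8.0, 5 mM NaCl, 2 mM MgCl2, 1 mM DTT, 0.01% Tween-20, 2.5 ug/ml poly(dI-dC); 15 min cpd preinc, RT. Start: 200 nM forked DNA + 2 mM ATP (final). TAMRA read, 2 reads 2 h apart.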

[10] = Validation screen for small molecules that induce DNA re-replication in MCF 10A normal breast cells (AID 463097); note: nearly all actives have a fitted effect of over 60% in size; note: potency is the fitted concentration of half-maximal effect
How it was run: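 Image-based qHTS: normal breast cells are incubated with compound for 48 hr, stained with Hoechst, and scanned for total nuclear fluorescence. Compounds raising the fraction of nuclei with elevated DNA content count as re-replication inducers.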

[11] = qHTS for differential inhibitors of proliferation of Plasmodium falciparum line 7G8 (AID 1815);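 note: parasite growth measured after three days of incubation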; note: potency is the fitted concentration of half-maximal effect
[12] = qHTS for differential inhibitors of proliferation of Plasmodium falciparum line GB4 (AID 1816); details: Potency: Plasmodium falciparum GB4 proliferation inhibition;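 note: parasite growth measured after 72 h incubation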; note: potency is the fitted concentration of half-maximal effect
[13] = qHTS for differential inhibitors of proliferation of Plasmodium falciparum line 3D7 (AID 1876); note: potency is the fitted concentration of half-maximal effect
[14] = qHTS for differential inhibitors of proliferation of Plasmodium falciparum line D10 (AID 1877);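 note: parasites grown with compound for 72 h before DNA staining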; note: potency is the fitted concentration of half-maximal effect
[15] = qHTS for differential inhibitors of proliferation of Plasmodium falciparum line Dd2 (AID 1882); details: Potency: Plasmodium falciparum Dd2 proliferation inhibition;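 note: series mostly up to about 29 µM; compound exposure of 72 h on infected erythrocytes; nearly all actives have a fitted effect of over 65% in size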
How it was run: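 RBC culture, 0.3% parasitemia / 2.5% Hct final; cpd added by pin tool in DMSO; 72 h, 37 C, 5% CO2; lysis buffer + SYBR Green I, o/n RT dark; FI 485/535; norm. to artemisinin 0.29 uM and DMSO.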

[16] = qHTS for differential inhibitors of proliferation of Plasmodium falciparum line W2 (AID 1883); details: Potency: Plasmodium falciparum W2 proliferation inhibition;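 note: parasites grown with compound for 72 h before lysis and staining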; note: potency is the fitted concentration of half-maximal effect
[17] = qHTS for differential inhibitors of proliferation of Plasmodium falciparum line HB3 (AID 1886); details: Potency: Plasmodium falciparum HB3 proliferation inhibition;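 note: parasites grown with compound for 72 h before SYBR Green readout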; note: potency is the fitted concentration of half-maximal effect
[18] = qHTS Assay for Modulators of Human Peripheral Myelin Protein 22 (PMP22) Expression/Activity (AID 1967; active = well fitted curve in the direction sought with a large enough effect in the signal ratio; the % refers to the signal ratio)
How it was run: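 Luminescence ratio of Pmp22 promoter-driven green luciferase to EF-alpha-driven red luciferase, in engineered mouse MSC80 Schwann cells, served as read-out. Compounds were incubated 24h; untreated cells defined 0% Activity; curves were classified by r2, magnitude and activity.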

[19] = molecular target: Ferritin light chain (Equus caballus) (UniProt P02791); assay: qHTS Validation Assay for Identification of Novel General Anesthetics (AID 2323); note: series mostly up to about 77 µM
Ferritin light chain (Equus caballus), sequence (P02791 2-175 limits assumed): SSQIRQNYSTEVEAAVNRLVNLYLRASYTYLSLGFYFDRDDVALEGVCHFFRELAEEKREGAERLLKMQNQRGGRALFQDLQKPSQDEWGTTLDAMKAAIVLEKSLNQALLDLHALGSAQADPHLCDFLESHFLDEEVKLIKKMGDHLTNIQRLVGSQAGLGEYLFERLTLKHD
How it was run: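 Fluorescence at 535 nm (excitation 380 nm) reported loss of 1-AMA binding to horse-spleen apoferritin (10 uM) in PBS with 50% saturated 1-aminoanthracene, after 10 min room-temperature incubation with compound; values from Hill fits of normalized response.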

[20] = qHTS Assay for Identification of Small Molecule Inducers of Hypoxia Response (AID 2120; active = well fitted curve in the direction sought with a large enough effect in the signal ratio, with a control signal flat, not every such curve was filed as active; the % refers to the signal ratio)
How it was run: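 HRE-bla ME-180, 2500 cells/well, 0.5% dialyzed FBS medium; cpd titration, 17 h 37 degrees C; CCF4 2.5 h RT; Ex 405, Em 460/530 ratio -> %Activity, AC50.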

Measured: Potency

NC(=O)c1ccc2[nH]ccc2c1
inactive: [1] | [2] | [3] | [4] | [5]

CC(=O)[C@H]1CC[C@H]2[C@@H]3CCC4=CC(=O)CC[C@]4(C)[C@H]3CC[C@]12C
inactive: [6] | [7] | [8] | [9] | [1] | [2] | [3] | [4] | [10] | [5]

CCCCS(=N)(=O)CCC(N)C(=O)O (stereo not given)
inactive: [7] | [12] | [13] | [14] | [15] | [17] | [18] | [19] | [8] | [9] | [1] | [2] | [3] | [4] | [10] | [5]

NC(N)=NC(N)=NCCc1ccccc1
inactive: [20]

COc1cc2nc(N3CCCN(C)CC3)nc(NC3CCN(Cc4ccccc4)CC3)c2cc1OC
inactive: [5]
active: [2] 2.61 µM | [4] 6.56 µM

O=C(O)C1CCCN(CCC=C(c2ccccc2)c2ccccc2)C1 (stereo not given)
inactive: [6] | [7] | [11] | [12] | [13] | [14] | [15] | [16] | [17] | [18] | [19] | [8] | [9] | [1] | [2] | [3] | [4] | [10] | [5]

Cc1ccc(S(=O)(=O)N[C@@H](Cc2ccccc2)C(=O)CCl)cc1
active: [16] 11.2 µM
inactive: [6] | [14] | [17] | [19] | [8] | [5]

COc1ccc2cc3[n+](cc2c1OC)CCc1cc2c(cc1-3)OCO2
inactive: [20]

N=C(N)c1ccc(OCCCCCOc2ccc(C(=N)N)cc2)cc1
inactive: [20]

CCN(CC)CCn1c(=O)c(Cc2ccc(OC)cc2)nc2ccccc21
inactive: [1] | [2] | [3] | [4] | [5]

N[C@@H](Cc1ccc(O)c(O)c1)C(=O)O
inactive: [1] | [2] | [3] | [4]

CC1CC2C3CCC4=CC(=O)C=C[C@]4(C)[C@@]3(F)[C@@H](O)C[C@]2(C)[C@@]1(O)C(=O)CO (stereo not given in full)
inactive: [1] | [2] | [3] | [4] | [5]

Cc1noc(NS(=O)(=O)c2ccc(N)cc2)c1C
inactive: [20]

CC1=C(C(=O)O)N2C(=O)[C@@H](NC(=O)C(N)c3ccccc3)[C@H]2SC1 (stereo not given in full)
inactive: [6] | [7] | [11] | [12] | [13] | [14] | [15] | [16] | [17] | [18] | [19] | [8] | [2] | [3] | [4] | [10] | [5]

O=C(O)c1cc(=O)[nH]c(=O)[nH]1
inactive: [20]

CC(=O)Oc1ccccc1C(=O)Nc1ncc([N+](=O)[O-])s1
inactive: [20]

NC(=O)c1cccc(N)c1
inactive: [6] | [7] | [11] | [12] | [13] | [14] | [15] | [16] | [17] | [19] | [8] | [9] | [1] | [2] | [3] | [4] | [10] | [5]

CC(C)(C)NC(=O)[C@H]1CC[C@H]2[C@@H]3CC[C@H]4NC(=O)C=C[C@]4(C)[C@H]3CC[C@]12C
inactive: [6] | [7] | [15] | [19] | [8] | [10]
active: [11] 10 µM | [16] 10 µM

CCN1CCCC1CNC(=O)c1cc(S(N)(=O)=O)ccc1OC (stereo not given)
inactive: [6] | [7] | [11] | [12] | [13] | [14] | [15] | [16] | [17] | [18] | [19] | [8] | [1] | [2] | [3] | [4] | [10] | [5]

CC(C)NCC(O)c1ccc(NS(C)(=O)=O)cc1 (stereo not given)
inactive: [6] | [7] | [11] | [12] | [13] | [14] | [15] | [17] | [18] | [19] | [8] | [1] | [2] | [3] | [4] | [10] | [5]

OCc1ccc(-c2nn(Cc3ccccc3)c3ccccc23)o1
active: [16] 8.91 µM | [10] 12.6 µM
inactive: [6] | [14] | [19] | [8] | [1] | [2] | [3] | [4] | [5]

Cc1ccnc2c1NC(=O)c1cccnc1N2C1CC1
inactive: [20]

COc1cc2ncnc(Nc3cccc(Cl)c3)c2cc1OC
active: [11] 8.91 µM | [12] 6.31 µM | [13] 2.51 µM | [14] 5.62 µM | [16] 7.94 µM | [17] 10 µM
inactive: [7] | [19] | [8] | [1] | [2] | [3] | [4] | [5]

Nc1nc(N)c2nc(CNc3ccc(C(=O)NC(CCC(=O)O)C(=O)O)cc3)cnc2n1 (stereo not given)
inactive: [6] | [11] | [13] | [15] | [16] | [17] | [18] | [8] | [1] | [2] | [3] | [4] | [10] | [5]
